This is one part of a sample in which the strongest signals are shown more often than they occur.
Key:
Assay in all cases: glycan array binding signal (z-score within array); higher = stronger binding
Settings in all cases: glycan notation: IUPAC condensed, linker removed
[1] = target: Fuc(a1-2)Gal(b1-3)GlcNAc(b1-2)Man(a1-3)[Fuc(a1-2)Gal(b1-3)GlcNAc(b1-2)Man(a1-6)]Man(b1-4)GlcNAc(b1-4)GlcNAc
Summary of the method: (§1)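 The Consortium for Functional Glycomics database supplied 3228 glycan arrays, of which those lacking an available protein sequence were dropped. The binding signal, a within-array Z-score, was averaged across arrays of the same protein sequence and across linkers. Negative scores can be read as non-binding.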

[2] = target: Fuc(a1-2)Gal(b1-3)GlcNAc(b1-3)[Neu5Ac(a2-6)Gal(b1-4)GlcNAc(b1-6)]Gal(b1-4)Glc
Summary of the method: as §1

[3] = target: Fuc(a1-2)Gal(b1-4)Fuc(a1-3)]GlcNAc(b1-2)Man(a1-3)[Fuc(a1-2)Gal(b1-4)[Fuc(a1-3)]GlcNAc(b1-2)Man(a1-6)]Man(b1-4)GlcNAc(b1-4)GlcNAc
Summary of the method: as §1

[4] = target: Fuc(a1-2)Gal(b1-4)GlcNAc(b1-3)[Fuc(a1-2)Gal(b1-4)GlcNAc(b1-6)]GalNAc
Summary of the method: as §1

[5] = target: Fuc(a1-2)[Gal(a1-3)]Gal(b1-4)[Fuc(a1-3)]GlcNAc
Summary of the method: as §1

[6] = target: Fuc(a1-2)[GalNAc(a1-3)]Gal(b1-4)GlcNAc(b1-3)Gal(b1-4)GlcNAc
Summary of the method: as §1

[7] = target: Fuc(a1-2)[GalNAc(a1-3)]Gal(b1-4)GlcNAc(b1-3)[Fuc(a1-2)[GalNAc(a1-3)]Gal(b1-4)GlcNAc(b1-6)]GalNAc
Summary of the method: as §1

[8] = target: Fuc(a1-2)[GalNAc(a1-3)]Gal(b1-4)[Fuc(a1-3)]GlcNAc(b1-3)GalNAc
Summary of the method: as §1

[9] = target: Fuc(a1-2)[GalNAc(a1-4)]Gal(b1-4)GlcNAc
Summary of the method: as §1

[10] = target: Fuc(a1-3)[Gal(b1-4)]GlcNAc(b1-2)Man(a1-3)[Fuc(a1-3)[Gal(b1-4)]GlcNAc(b1-2)Man(a1-6)]Man(b1-4)GlcNAc(b1-4)[Fuc(a1-6)]GlcNAc
Summary of the method: as §1

[11] = target: Fuc(a1-3)[Gal(b1-4)]GlcNAc(b1-3)Gal(b1-4)[Fuc(a1-3)]GlcNAc
Summary of the method: as §1

[12] = target: Gal(a1-3)Gal(b1-3)GlcNAc(b1-3)GalNAc
Summary of the method: as §1

[13] = target: Gal(b1-3)GlcNAc(a1-3)Gal(b1-4)GlcNAc
Summary of the method: as §1

[14] = target: Gal(b1-3)GlcNAc(b1-6)[Gal(b1-3)]GalNAc
Summary of the method: as §1

[15] = target: Gal(b1-3)[Fuc(a1-4)]GlcNAc(b1-2)Man(a1-3)[Gal(b1-3)[Fuc(a1-4)]GlcNAc(b1-2)Man(a1-6)]Man(b1-4)GlcNAc(b1-4)[Fuc(a1-6)]GlcNAc
Summary of the method: as §1

[16] = target: Gal(b1-4)GlcNAc(b1-2)Man(a1-3)[GlcNAc(b1-4)][Gal(b1-4)GlcNAc(b1-2)Man(a1-6)]Man(b1-4)GlcNAc(b1-4)GlcNAc
Summary of the method: as §1

[17] = target: Gal(b1-4)GlcNAc(b1-3)Gal(b1-4)GlcNAc(b1-2)Man(a1-3)[Gal(b1-4)GlcNAc(b1-3)Gal(b1-4)GlcNAc(b1-2)Man(a1-6)]Man(b1-4)GlcNAc(b1-4)GlcNAc
Summary of the method: as §1

[18] = target: Gal(b1-4)GlcNAc(b1-3)Gal(b1-4)GlcNAc(b1-3)GalNAc
Summary of the method: as §1

[19] = target: Gal(b1-4)GlcNAc(b1-3)Gal(b1-4)GlcNAc(b1-3)[Gal(b1-4)GlcNAc(b1-3)Gal(b1-4)GlcNAc(b1-6)]GalNAc
Summary of the method: as §1

[20] = target: Gal3S(b1-3)[Fuc(a1-4)]GlcNAc
Summary of the method: as §1

Gal3S(b1-4)Glc = target: Gal3S(b1-4)Glc
Summary of the method: as §1

Gal3S4S(b1-4)GlcNAc = target: Gal3S4S(b1-4)GlcNAc
Summary of the method: as §1

Gal6S(b1-4)GlcNAc6S = target: Gal6S(b1-4)GlcNAc6S
Summary of the method: as §1

GalNAc(a1-3)GalNAc = target: GalNAc(a1-3)GalNAc
Summary of the method: as §1

[21] = target: GalNAc(a1-3)GalNAc(b1-3)Gal(a1-4)Gal(b1-4)Glc
Summary of the method: as §1

GalNAc(b1-3)Gal = target: GalNAc(b1-3)Gal
Summary of the method: as §1

GalNAc3S(b1-4)GlcNAc = target: GalNAc3S(b1-4)GlcNAc
Summary of the method: as §1

[22] = target: GlcNAc(b1-3)Gal(b1-4)GlcNAc(b1-2)Man(a1-3)[GlcNAc(b1-3)Gal(b1-4)GlcNAc(b1-2)Man(a1-6)]Man(b1-4)GlcNAc(b1-4)GlcNAc
Summary of the method: as §1

[23] = target: GlcNAc(b1-3)Gal(b1-4)GlcNAc(b1-3)Gal(b1-4)GlcNAc(b1-3)Gal(b1-4)GlcNAc(b1-2)Man(a1-3)[GlcNAc(b1-3)Gal(b1-4)GlcNAc(b1-3)Gal(b1-4)GlcNAc(b1-3)Gal(b1-4)GlcNAc(b1-2)Man(a1-6)]Man(b1-4)GlcNAc(b1-4)[Fuc(a1-6)]GlcNAc
Summary of the method: as §1

[24] = target: GlcNAc(b1-3)Gal(b1-4)GlcNAc(b1-6)[GlcNAc(b1-3)Gal(b1-3)]GalNAc
Summary of the method: as §1

B1: LFA (Limax flavus) (protein)
chain: MSVLFLAASFLLLASFELVAAQGCPRQDPGDWIVIQRRLNADVNFYRGWADYKHGFGDLRCNFWLGNEKIHQLTSHGRYKLRVEFTFNNKSYFAEYSTFKILGEADKYKLQVGGYSGNAGDALTFHNGMAFSTNDRDNDADSIDCAKVYHGAWWYKTCHESNLNGKWGSKKYGEGLNWKAKTTFTATATSSLLKIKALK
With B1 the “glycan array binding signal (z-score)” value [1] was 0.702, the “glycan array binding signal (z-score)” value [2] was -0.319 and the “glycan array binding signal (z-score)” value [3] was 1.54. For the same binder, the “glycan array binding signal (z-score)” value [4] was -0.186, the “glycan array binding signal (z-score)” value [5] was -0.137 and the “glycan array binding signal (z-score)” value [6] was -0.192. For the same binder, the “glycan array binding signal (z-score)” value [7] was -0.241, the “glycan array binding signal (z-score)” value [8] was -0.214 and the “glycan array binding signal (z-score)” value [9] was 3.52. For the same binder, the “glycan array binding signal (z-score)” value [10] was -0.15, the “glycan array binding signal (z-score)” value [11] was -0.217 and the “glycan array binding signal (z-score)” value [12] was 0.016. For the same binder, the “glycan array binding signal (z-score)” value [13] was -0.103, the “glycan array binding signal (z-score)” value [14] was -0.21 and the “glycan array binding signal (z-score)” value [15] was 0.669. For the same binder, the “glycan array binding signal (z-score)” value [16] was 0.181, the “glycan array binding signal (z-score)” value [17] was 2.97 and the “glycan array binding signal (z-score)” value [18] was 2.68. The “glycan array binding signal (z-score)” value [19] was 2.39, the “glycan array binding signal (z-score)” value [20] was -0.306 and the “glycan array binding signal (z-score)” value (Gal3S(b1-4)Glc) was -0.271. For the same binder, the “glycan array binding signal (z-score)” value (Gal3S4S(b1-4)GlcNAc) was -0.218, the “glycan array binding signal (z-score)” value (Gal6S(b1-4)GlcNAc6S) was -0.066 and the “glycan array binding signal (z-score)” value (GalNAc(a1-3)GalNAc) was 3.66. For the same binder, the “glycan array binding signal (z-score)” value [21] was 13.1, the “glycan array binding signal (z-score)” value (GalNAc(b1-3)Gal) was -0.195 and the “glycan array binding signal (z-score)” value (GalNAc3S(b1-4)GlcNAc) was -0.277. For the same binder, the “glycan array binding signal (z-score)” value [22] was -0.217, the “glycan array binding signal (z-score)” value [23] was 0.314 and the “glycan array binding signal (z-score)” value [24] was -0.285.

— the supplement of paper PMC8728848
